Experimental data from PubChem BioAssay (Tox21).
Records with an inconclusive call do not appear. More than one record can exist for a structure, and the calls need not agree. Activity calls are given as the source filed them. Unless noted, calls follow the shape of the full dose curve.

What was measured:
[1] = biological target: Gonadotropin-releasing hormone receptor (Homo sapiens) (UniProt P30968); test: Human gonadotropin-releasing hormone receptor (GnRHR) small molecule agonists, calcium flux assay in GnRHR-HEK293 cells (AID 1920063); also: nearly all actives have a fitted effect of over 35% in size
Gonadotropin-releasing hormone receptor (Homo sapiens), sequence (P30968 whole entry, looked up): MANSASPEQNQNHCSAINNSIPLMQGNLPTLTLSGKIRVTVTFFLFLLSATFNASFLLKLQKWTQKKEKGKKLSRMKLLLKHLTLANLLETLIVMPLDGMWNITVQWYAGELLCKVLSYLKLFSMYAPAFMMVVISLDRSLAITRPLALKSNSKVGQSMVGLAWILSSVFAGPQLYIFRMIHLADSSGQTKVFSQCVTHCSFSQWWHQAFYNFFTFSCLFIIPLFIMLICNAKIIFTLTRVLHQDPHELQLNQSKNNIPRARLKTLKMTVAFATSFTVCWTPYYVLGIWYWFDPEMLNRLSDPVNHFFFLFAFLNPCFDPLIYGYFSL
Method in brief: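 GnRHR-HEK293, 1500 cells/well, 18 h 37 C/5% CO2; Ca dye 1 h 37 C; cpd pinned (DMSO), agonist mode; kinetic FL 480/540, 3 min, 1 s reads; 15 conc, n=3.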

[2] = biological target: KiSS-1 receptor (Homo sapiens) (UniProt Q969F8); test: Human kisspeptin (KISS1R) small molecule agonists, calcium flux assay in KISS1R-HEK293 cells (AID 1920064; active = well fitted activation curve with a large enough effect in the repeat runs)
KiSS-1 receptor (Homo sapiens), sequence (Q969F8 whole entry, looked up): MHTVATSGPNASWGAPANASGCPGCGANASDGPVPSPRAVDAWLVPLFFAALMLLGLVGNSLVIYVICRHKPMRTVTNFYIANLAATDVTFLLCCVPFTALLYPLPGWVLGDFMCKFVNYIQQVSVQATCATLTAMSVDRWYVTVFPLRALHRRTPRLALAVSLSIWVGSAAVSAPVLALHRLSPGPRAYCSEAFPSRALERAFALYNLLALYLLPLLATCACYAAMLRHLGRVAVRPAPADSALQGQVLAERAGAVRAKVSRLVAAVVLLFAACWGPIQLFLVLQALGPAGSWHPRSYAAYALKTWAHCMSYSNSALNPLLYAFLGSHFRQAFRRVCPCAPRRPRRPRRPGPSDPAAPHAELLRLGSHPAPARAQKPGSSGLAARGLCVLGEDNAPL
Method in brief: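 Stable human KISS1R HEK293 line; 18 h plating, 37 C/5% CO2; calcium dye 1 h 37 C; compound pin transfer; kinetic fluorescence Ex/Em 480/540, 3 min.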

[3] = G protein-coupled receptor (GPCR) small molecule agonists, calcium flux assay: HEK293 wild type cell line counter screen (AID 1920065)
Method in brief: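 Kinetic fluorescence at Ex/Em 480/540, recorded every second over 3 min, served as the read-out after compound addition. Each compound was tested at 15 concentrations in triplicate on cells pre-loaded with calcium dye for 1 h.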

[4] = biological target: 5-hydroxytryptamine receptor 2A (Homo sapiens) (UniProt P28223); test: 5-hydroxytryptamine receptor 2A (HTR2A) small molecule antagonists, cell-based qHTS assay (AID 1963586); also: nearly all actives have a fitted effect of over 45% in size; also: potency is read from the fitted curve at half-maximal effect
5-hydroxytryptamine receptor 2A (Homo sapiens), sequence (P28223 whole entry, looked up): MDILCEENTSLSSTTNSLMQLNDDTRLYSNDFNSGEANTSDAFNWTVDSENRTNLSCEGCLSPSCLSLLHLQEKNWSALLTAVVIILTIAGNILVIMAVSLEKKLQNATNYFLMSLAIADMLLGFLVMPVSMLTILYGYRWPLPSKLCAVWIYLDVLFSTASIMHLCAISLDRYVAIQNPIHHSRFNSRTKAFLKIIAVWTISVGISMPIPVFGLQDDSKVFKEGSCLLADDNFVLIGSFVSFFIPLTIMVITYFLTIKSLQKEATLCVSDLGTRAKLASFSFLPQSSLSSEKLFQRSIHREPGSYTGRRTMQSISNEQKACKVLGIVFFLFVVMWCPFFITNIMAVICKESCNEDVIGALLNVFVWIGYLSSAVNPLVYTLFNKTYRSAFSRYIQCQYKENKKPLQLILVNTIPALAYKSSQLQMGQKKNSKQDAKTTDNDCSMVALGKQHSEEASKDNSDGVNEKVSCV
Method in brief: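 Antagonist-mode intracellular calcium assay: DOI (4 nM) added after 5 min compound pre-incubation at room temperature to dye-loaded HTR2A-CHO cells. Fluorescence followed for 3 min, sampled every second.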

[5] = biological target: 5-hydroxytryptamine receptor 2A (Homo sapiens) (UniProt P28223); test: 5-hydroxytryptamine receptor 2A (HTR2A) small molecule agonists, cell-based qHTS assay (AID 1963587); also: nearly all actives have a fitted effect of over 30% in size
Method in brief: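 CHO cells stably expressing human HTR2A, plated 18 h, loaded with calcium dye 1 h at 37 C. Agonist mode: compounds added and intracellular calcium fluorescence recorded kinetically for 2 min at 1 sec intervals.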

[6] = biological target: Muscarinic acetylcholine receptor M1 (Homo sapiens) (UniProt P11229); test: Cholinergic receptor muscarinic 1 (CHRM1) small molecule antagonists, cell-based qHTS assay (AID 1963588); also: nearly all actives have a fitted effect of over 40% in size
Muscarinic acetylcholine receptor M1 (Homo sapiens), sequence (P11229 whole entry, looked up): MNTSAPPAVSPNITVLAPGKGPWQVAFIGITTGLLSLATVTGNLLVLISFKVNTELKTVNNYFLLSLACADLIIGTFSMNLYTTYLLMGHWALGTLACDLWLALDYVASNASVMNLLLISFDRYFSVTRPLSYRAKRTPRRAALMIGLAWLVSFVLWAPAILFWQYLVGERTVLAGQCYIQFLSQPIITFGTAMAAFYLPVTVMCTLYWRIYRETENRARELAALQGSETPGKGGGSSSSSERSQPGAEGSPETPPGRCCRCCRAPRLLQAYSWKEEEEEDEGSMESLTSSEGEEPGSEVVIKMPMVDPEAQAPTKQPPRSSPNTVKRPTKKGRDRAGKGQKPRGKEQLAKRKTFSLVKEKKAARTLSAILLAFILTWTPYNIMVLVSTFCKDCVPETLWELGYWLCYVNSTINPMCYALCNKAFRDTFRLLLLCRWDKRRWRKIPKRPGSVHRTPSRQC
Method in brief: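 CHRM1-CHO calcium-flux assay, antagonist mode. Cells were seeded 18 h, dye-loaded 1 h at 37 C and given compound for 5 min at RT, then acetylcholine was added at 50nM. FDSS fluorescence was read 3 min; 15 concentrations, three runs.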

[7] = biological target: Muscarinic acetylcholine receptor M1 (Homo sapiens) (UniProt P11229); test: Cholinergic receptor muscarinic 1 (CHRM1) small molecule agonists, cell-based qHTS assay (AID 1963589); also: nearly all actives have a fitted effect of over 35% in size
Method in brief: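 Human M1 in stable CHO line; 18 h plating, 1 h dye load 37 C; cpd added (agonist mode); Ca2+ fluorescence kinetic read, 1 s intervals; 15 conc, 3 runs.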

[8] = cAMP Responsive Elements (CRE) small molecule agonists, cell-based qHTS assay (AID 1963590)
Method in brief: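 HEK 293T CRE-bla, 2,000 cells/well, 18 h preincubation 37 C/5% CO2; cpds (DMSO) pinned, 3 h; LiveBLAzer B/G FRET substrate, 2 h RT.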

[9] = biological target: Beta-2 adrenergic receptor (Homo sapiens) (UniProt P07550); test: Adrenergic beta2 receptor (ADRB2) small molecule antagonists, cell-based qHTS assay (AID 1963592); also: series mostly up to about 92 µM; nearly all actives have a fitted effect of over 50% in size
Beta-2 adrenergic receptor (Homo sapiens), sequence (P07550 whole entry, looked up): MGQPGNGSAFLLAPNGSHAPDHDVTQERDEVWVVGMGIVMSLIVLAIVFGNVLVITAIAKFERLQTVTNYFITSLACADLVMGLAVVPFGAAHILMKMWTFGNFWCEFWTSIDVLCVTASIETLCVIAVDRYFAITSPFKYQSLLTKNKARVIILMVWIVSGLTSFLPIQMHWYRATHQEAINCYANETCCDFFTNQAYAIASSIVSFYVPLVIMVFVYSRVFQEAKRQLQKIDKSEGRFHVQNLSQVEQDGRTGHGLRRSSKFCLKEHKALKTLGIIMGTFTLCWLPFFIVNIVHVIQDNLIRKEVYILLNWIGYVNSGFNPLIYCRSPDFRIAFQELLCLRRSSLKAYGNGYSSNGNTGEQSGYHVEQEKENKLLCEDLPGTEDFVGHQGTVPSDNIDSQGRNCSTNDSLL
Method in brief: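 Cells (CHO, stable ADRB2 overexpression) incubated 18-20hr at 37C; compounds added from DMSO; agonist mix (1nM isoproterenol, 100uM IBMX, 25uM Ro-20-1724) added; 0.5hr RT; d2-cAMP and anti-cAMP-cryptate added; 1hr RT; 665/615 nm read.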

[10] = biological target: D(2) dopamine receptor (Homo sapiens) (UniProt P14416); test: Dopamine D2 receptor (DRD2) small molecule agonists, cell-based qHTS assay (AID 1963594); also: nearly all actives have a fitted effect of over 35% in size; also: potency is read from the fitted curve at half-maximal effect
D(2) dopamine receptor (Homo sapiens), sequence (P14416 whole entry, looked up): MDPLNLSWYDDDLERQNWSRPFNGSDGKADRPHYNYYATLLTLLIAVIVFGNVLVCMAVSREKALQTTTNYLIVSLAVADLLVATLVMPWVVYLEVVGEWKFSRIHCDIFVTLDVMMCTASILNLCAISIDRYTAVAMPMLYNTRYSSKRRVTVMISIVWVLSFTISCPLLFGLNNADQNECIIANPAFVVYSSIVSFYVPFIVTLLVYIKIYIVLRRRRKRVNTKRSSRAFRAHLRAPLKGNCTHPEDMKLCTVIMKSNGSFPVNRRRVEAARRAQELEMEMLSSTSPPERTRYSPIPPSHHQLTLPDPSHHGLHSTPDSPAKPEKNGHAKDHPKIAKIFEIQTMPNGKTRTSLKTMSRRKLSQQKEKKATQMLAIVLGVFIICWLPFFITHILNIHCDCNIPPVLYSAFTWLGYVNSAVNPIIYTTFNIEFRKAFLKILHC
Method in brief: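 HEK293 cells stably expressing human DRD2, pre-treated with PDE inhibitor Ro20-1724 (0.1 mM final) and compound 10 min at room temperature, then stimulated with NKH477 (200nM […]) for 30 min. cAMP read by HTRF (665/620 nm).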

[11] = biological target: D(2) dopamine receptor (Homo sapiens) (UniProt P14416); test: Dopamine D2 receptor (DRD2) small molecule antagonists, cell-based qHTS assay (AID 1963595; active = well fitted inhibition curve with a large enough effect in the signal ratio in the repeat runs, with a control signal flat; the % refers to the signal ratio; also: potency is read from the fitted curve at half-maximal effect)
Method in brief: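 Stable D2 receptor HEK293 line, 24 h after seeding. Compound preincubated 10 min, then quinpirole (12 nM) with forskolin analogue NKH477 (200 nM), 30 min, room temperature. Detection by time-resolved FRET of cAMP.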

[12] = p53 small molecule agonists, cell-based qHTS assay with human liver microsomes (AID 1963577)
Method in brief: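 Fluorescence of the beta-lactamase reporter in p53RE-bla cells, detected with LiveBLAzer substrate (2 h, room temperature, dark), served as the read-out after 16 h compound exposure at 37 C with human liver microsomes and NADPH, each 0.5 mg/mL final.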

[13] = p53 small molecule agonists, cell-based qHTS assay with rat liver microsomes (AID 1963578)
Method in brief: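 Cells carrying a p53 response element–beta-lactamase reporter were plated and rested 5 h, then dosed with compound in DMSO plus rat liver microsomes and NADPH, each at 0.5 mg/mL final. After 16 h at 37 C, LiveBLAzer substrate was added for 2 h.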

[14] = p53 small molecule agonists, cell-based qHTS assay with human liver microsomes: qHTS cell viability counter screen (AID 1963579); also: nearly all actives have a fitted effect of over 45% in size
Method in brief: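 Cytotoxicity counter screen: p53RE-bla, 4,000 cells/well; 5 h settle, 37 C/5% CO2; cpd + HLM 0.5 mg/mL + NADPH 0.5 mg/mL (final); 16 h, 37 C; CellTiter-Glo, 30 min RT, luminescence.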

[15] = p53 small molecule agonists, cell-based qHTS assay with rat liver microsomes: qHTS cell viability counter screen (AID 1963580); also: nearly all actives have a fitted effect of over 45% in size
Method in brief: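 p53RE-bla HCT-116 cells were exposed 16 h at 37 C to compounds with rat liver microsomes (0.5 mg/mL) and NADPH (0.5 mg/mL). Viability was measured in the same wells as ATP content by CellTiter-Glo luminescence.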

[16] = p53 small molecule agonists, cell-based qHTS assay: qHTS cell viability counter screen (AID 1963581); also: nearly all actives have a fitted effect of over 45% in size
Method in brief: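 HCT-116 p53RE-bla cells, 4,000/well, plated 5 h before compound pin transfer; 16 h at 37 C; bla substrate 2 h RT; then CellTiter-Glo, 30 min RT, luminescence.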

[17] = p53 small molecule agonists, cell-based qHTS assay (AID 1963582; active = well fitted activation curve with a large enough effect in the signal ratio in the repeat runs, not every such curve was filed as active; the % refers to the signal ratio)
Method in brief: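 Reporter line: p53RE-bla. Pre-incubation 5 h, 37 C, 5% CO2; compound (DMSO, pin tool) 16 h, 37 C; B/G FRET substrate 2 h RT; fluorescence intensity read.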

[18] = cAMP Responsive Elements (CRE) small molecule antagonists, cell-based qHTS assay (AID 1963591; active = well fitted inhibition curve with a large enough effect in the signal ratio in the repeat runs, not every such curve was filed as active; the % refers to the signal ratio)
Method in brief: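 Beta-lactamase reporter read by FRET substrate (LiveBLAzer B/G) after 2 h at room temperature. CRE-bla HEK293T cells had received compound plus 0.25 uM (final) NKH477 for 3 h at 37 °C.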

[19] = biological target: Beta-2 adrenergic receptor (Homo sapiens) (UniProt P07550); test: Adrenergic beta2 receptor (ADRB2) small molecule agonists, cell-based qHTS assay (AID 1963593);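 also: CHO cells stably overexpressing human ADRB2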
Method in brief: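 CHO cells stably over-expressing ADRB2 were plated overnight at 37C, then dosed with compounds plus a stimulation mix containing 100uM IBMX and 25uM Ro-20-1724 for 0.5hr at room temperature. cAMP was measured by HTRF competition, 1hr.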

Measured: Potency

O=C(O)CCn1c2c(c3ccccc31)C[C@H](NS(=O)(=O)c1ccc(F)cc1)CC2
inactive: [1] | [2] | [3] | [4] | [5] | [6] | [7] | [8] | [9] | [10] | [11]

Nc1cccnc1N
inactive: [1] | [3] | [12] | [13] | [14] | [15] | [16] | [17] | [4] | [5] | [6] | [7] | [8] | [18]

CC(C)(C)c1ccc(OC(=O)c2ccccc2O)cc1
inactive: [1] | [3] | [12] | [13] | [14] | [15] | [16] | [17] | [4] | [5] | [6] | [7] | [18] | [9] | [10] | [11]

CC(C)CCCCCCN
inactive: [1] | [2] | [12] | [13] | [14] | [15] | [16] | [17] | [4] | [5] | [6] | [7] | [8] | [18] | [9] | [10] | [11]

CN(C/C=C/C#CC(C)(C)C)Cc1cccc2ccccc12
inactive: [1] | [2] | [12] | [14] | [15] | [16] | [9] | [19] | [10]

COC(=O)C1=C(C)NC(C)=C(C(=O)OC)C1c1ccccc1[N+](=O)[O-]
68.7 µM (active) and inactive: [11]
inactive: [1] | [2] | [3] | [17] | [8] | [9] | [10]

Cc1c(-c2ccc(O)cc2)n(Cc2ccc(OCCN3CCCCCC3)cc2)c2ccc(O)cc12
inactive: [1] | [2] | [3] | [5] | [7] | [9]

Nc1ccc([N+](=O)[O-])cc1O
inactive: [1] | [2] | [14] | [4] | [5] | [6] | [7] | [8] | [18]

CN(C)CCOC(c1ccccc1)c1ccccc1 (tested in a mixture with another compound)
inactive: [1] | [2] | [8] | [18] | [10] | [11]

CCCC(=O)Nc1ccc(OCC(O)CNC(C)C)c(C(C)=O)c1 (configuration not stated)
active: [10] 18.8 µM
inactive: [1] | [2] | [3] | [16] | [8] | [18] | [11]

CCCCc1oc2ccccc2c1C(=O)c1cc(I)c(OCCN(CC)CC)c(I)c1
inactive: [1] | [2] | [17] | [9] | [19] | [10] | [11]

CN1[C@@H]2CC[C@@H]1CC(OC(=O)C(CO)c1ccccc1)C2 (some centres not stated)
inactive: [1] | [2] | [3] | [8] | [18] | [9] | [10] | [11]

CC1=C(C/C=C(\C)CCC[C@H](C)CCC[C@H](C)CCCC(C)C)C(=O)c2ccccc2C1=O
inactive: [1] | [2] | [13] | [14] | [15] | [16] | [17] | [4] | [5] | [6] | [7] | [8] | [18] | [9] | [10] | [11]

Cc1ccccc1
inactive: [1] | [2] | [3] | [4] | [5] | [8] | [18] | [9] | [10] | [11]

OCC(O)CO
inactive: [1] | [2] | [3] | [4] | [5] | [6] | [8] | [18] | [9] | [19] | [10] | [11]

CC(C)n1c(/C=C/[C@@H](O)C[C@@H](O)CC(=O)O)c(-c2ccc(F)cc2)c2ccccc21
inactive: [1] | [2] | [3] | [16] | [8] | [9] | [19] | [10] | [11]

Cc1c(C)n(Cc2ccccc2)c2ccc(C(=O)OCCN(C)C)cc12
inactive: [1] | [3] | [12] | [13] | [14] | [15] | [6] | [7] | [8] | [9] | [10]
active: [4] 16.3 µM | [11] 33.5 µM

O=C(O)c1cn(C2CC2)c2cc(N3CCNCC3)c(F)cc2c1=O
inactive: [1] | [2] | [3] | [16] | [8] | [18] | [10] | [11]

O=C(c1ccccc1)c1ccccc1
inactive: [1] | [2] | [3] | [16] | [4] | [5] | [6] | [7] | [8] | [18] | [9] | [19] | [10] | [11]

CC(C)(C)NC(=O)[C@@H]1C[C@@H]2CCCC[C@@H]2CN1C[C@@H](O)[C@H](Cc1ccccc1)NC(=O)[C@H](CC(N)=O)NC(=O)c1ccc2ccccc2n1
inactive: [1] | [2] | [3] | [9] | [10] | [11]
